For some assays here: Entries with a potency or affinity are not part of this list. Active and inactive are the calls of the source. Unless noted, no rule for the calls is given here.
Experiments:
[1] = antimalarial activity against Dd2 strain (AID 2302;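 active = growth inhibition above 50% at the single 2 µM test dose, taken to imply half-maximal potency below 2 µM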;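 also: 0% = DMSO untreated growth and 100% = chloroquine plus artemisinin killed control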); conditions: P. falciparum Dd2 in RBCs, LDH growth readout, 72 h; at 2 µM; active compounds read high
[2] = human hepatoma cell viability loss – ATP luminescence, cytotoxicity control for P. falciparum antimalarial project, primary screen (AID 2303;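 active = inhibition above 50%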;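 also: 0% = DMSO wells and 100% = digitonin-killed cells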); conditions: HepG2 viability, 24-48 h, at 10 µM, active compounds read high
[3] = target: L-lactate dehydrogenase (Plasmodium falciparum (isolate CDC / Honduras)) (UniProt Q27743); experiment: PfLDH activity inhibition – cell lysate, 3D7 strain, counter-screen for P. falciparum growth inhibition project (AID 2304);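 also: 0% = vehicle and 100% = reference inhibitor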; conditions: P. falciparum 3D7 crude extract, LDH APAD/NBT absorbance; at 2 µM; active compounds read high
Sequence of L-lactate dehydrogenase (Plasmodium falciparum (isolate CDC / Honduras)) (Q27743 whole entry, looked up): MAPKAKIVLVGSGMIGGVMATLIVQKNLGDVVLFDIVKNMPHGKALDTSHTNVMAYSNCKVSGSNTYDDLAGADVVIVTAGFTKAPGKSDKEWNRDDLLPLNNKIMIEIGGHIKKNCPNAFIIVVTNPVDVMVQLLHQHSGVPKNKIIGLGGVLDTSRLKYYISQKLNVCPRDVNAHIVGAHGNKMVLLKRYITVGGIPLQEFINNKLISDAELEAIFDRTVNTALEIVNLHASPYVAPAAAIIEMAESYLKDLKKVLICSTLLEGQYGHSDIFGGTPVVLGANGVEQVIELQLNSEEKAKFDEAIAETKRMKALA

[4] = inhibition of 3D7 malaria parasite growth – strain 3D7 (AID 2306);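 also: 0% = DMSO wells and 100% = chloroquine plus artemisinin control wells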; conditions: P. falciparum 3D7 erythrocytic growth, LDH absorbance, 72 h; at 2 µM; active compounds read high
[5] = target: Calcium-dependent protein kinase 1 (Plasmodium falciparum (isolate 3D7)) (UniProt P62344); experiment: PfCDPK1 kinase inhibitors, biochemical, TCAMS library (AID 1159585; cut-off not given, nearly all actives have IC50 up to about 0.98 µM;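 also: inhibitors leave more ATP so luminescence rises with inhibition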); conditions: recombinant PfCDPK1, Kinase-Glo ATP depletion luminescence
Sequence of Calcium-dependent protein kinase 1 (Plasmodium falciparum (isolate 3D7)) (P62344 whole entry, looked up): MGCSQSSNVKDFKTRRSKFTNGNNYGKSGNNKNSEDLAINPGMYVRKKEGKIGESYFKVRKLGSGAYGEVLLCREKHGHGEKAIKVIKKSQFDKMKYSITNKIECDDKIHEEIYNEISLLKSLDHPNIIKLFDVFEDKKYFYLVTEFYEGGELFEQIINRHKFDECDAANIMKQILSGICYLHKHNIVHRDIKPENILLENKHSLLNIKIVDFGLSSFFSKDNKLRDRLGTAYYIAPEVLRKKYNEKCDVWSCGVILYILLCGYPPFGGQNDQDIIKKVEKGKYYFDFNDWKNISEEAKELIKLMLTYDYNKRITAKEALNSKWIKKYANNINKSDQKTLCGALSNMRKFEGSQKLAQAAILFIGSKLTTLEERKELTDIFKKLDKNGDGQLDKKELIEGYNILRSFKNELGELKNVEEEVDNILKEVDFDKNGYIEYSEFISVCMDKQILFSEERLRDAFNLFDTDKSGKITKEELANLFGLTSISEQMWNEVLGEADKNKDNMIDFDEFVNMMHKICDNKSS

[6] = target: Plasmodium falciparum protein kinase 6 (PK6, PF3D7_1337100) (UniProt Q8IDW1); experiment: PfPK6 kinase inhibitors, biochemical, TCAMS library (AID 1159586); conditions: recombinant PfPK6, Kinase-Glo ATP depletion luminescence
Sequence of Plasmodium falciparum protein kinase 6 (PK6, PF3D7_1337100) (Q8IDW1 1-305): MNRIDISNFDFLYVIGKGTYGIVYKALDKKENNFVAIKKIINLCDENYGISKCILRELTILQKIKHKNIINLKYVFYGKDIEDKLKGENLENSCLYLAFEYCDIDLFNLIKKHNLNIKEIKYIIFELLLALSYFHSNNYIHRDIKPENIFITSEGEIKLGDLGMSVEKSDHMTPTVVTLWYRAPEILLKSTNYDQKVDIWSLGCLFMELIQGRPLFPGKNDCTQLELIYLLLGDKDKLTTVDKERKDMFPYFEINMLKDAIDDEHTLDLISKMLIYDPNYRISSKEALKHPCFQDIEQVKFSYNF

[7] = target: Protein kinase 7 (PK7), Plasmodium falciparum 3D7 (PF3D7_0213400) (UniProt Q7YTF7); experiment: inhibition of Plasmodium PK7 catalytic activity – biochemical, TCAMS antimalarial set, Kinase-Glo luminescence (AID 1159587); conditions: recombinant PfPK7, Kinase-Glo ATP depletion luminescence
Sequence of Protein kinase 7 (PK7), Plasmodium falciparum 3D7 (PF3D7_0213400) (Q7YTF7 1-343): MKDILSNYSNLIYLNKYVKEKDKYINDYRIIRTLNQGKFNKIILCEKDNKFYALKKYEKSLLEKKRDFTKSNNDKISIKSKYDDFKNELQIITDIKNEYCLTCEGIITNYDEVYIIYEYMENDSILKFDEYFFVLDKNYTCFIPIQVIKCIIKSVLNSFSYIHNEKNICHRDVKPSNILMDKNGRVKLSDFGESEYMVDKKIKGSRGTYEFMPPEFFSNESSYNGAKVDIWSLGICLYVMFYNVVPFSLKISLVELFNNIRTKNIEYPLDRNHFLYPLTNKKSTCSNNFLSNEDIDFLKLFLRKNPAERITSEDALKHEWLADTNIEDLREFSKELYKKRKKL

[8] = target: Calcium-dependent protein kinase 4 (Plasmodium falciparum (isolate 3D7)) (UniProt Q8IBS5); experiment: PfCDPK4 kinase inhibitors, biochemical, TCAMS library (AID 1159588; cut-off not given, nearly all actives have IC50 up to about 0.91 µM); conditions: recombinant PfCDPK4, Kinase-Glo ATP depletion luminescence
Sequence of Calcium-dependent protein kinase 4 (Plasmodium falciparum (isolate 3D7)) (Q8IBS5 whole entry, looked up): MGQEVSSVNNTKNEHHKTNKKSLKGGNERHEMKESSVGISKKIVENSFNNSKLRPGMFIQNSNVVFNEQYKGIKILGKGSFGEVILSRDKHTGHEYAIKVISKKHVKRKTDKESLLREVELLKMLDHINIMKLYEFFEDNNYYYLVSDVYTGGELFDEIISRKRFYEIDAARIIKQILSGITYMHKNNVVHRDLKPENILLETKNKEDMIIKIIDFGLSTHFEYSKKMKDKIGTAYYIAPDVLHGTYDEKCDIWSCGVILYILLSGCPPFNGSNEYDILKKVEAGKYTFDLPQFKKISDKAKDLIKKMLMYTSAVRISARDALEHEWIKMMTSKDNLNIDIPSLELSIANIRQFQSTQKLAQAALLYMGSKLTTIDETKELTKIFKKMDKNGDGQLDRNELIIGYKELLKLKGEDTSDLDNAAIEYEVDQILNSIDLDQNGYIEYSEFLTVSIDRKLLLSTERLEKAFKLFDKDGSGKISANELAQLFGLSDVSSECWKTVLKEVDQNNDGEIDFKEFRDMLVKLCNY

c1ccc2cc3c(Nc4ccc(N5CCCCC5)cc4)ccnc3cc2c1
inactive: growth inhibition [1] 36% | inhibition [2] 21% | inhibition [3] -4% | outcome [5] | outcome [6] | outcome [7] | outcome [8]
active: growth inhibition [4] 100%

COc1cccc(NC(=O)NC2CCN(c3ccnc(Nc4ccc(F)cc4)n3)C2)c1 (stereo not given)
active: growth inhibition [1] 71% | growth inhibition [4] 100%
inactive: inhibition [2] 9% | inhibition [3] -2% | outcome [5] | outcome [6] | outcome [7] | outcome [8]

O=C(c1ccccc1N=Nc1c(-c2ccccc2)[nH]n(-c2ccccc2)c1=O)N1CCOCC1
inactive: growth inhibition [1] 2% | inhibition [2] 0% | inhibition [3] -1% | outcome [5] | outcome [6] | outcome [7] | outcome [8]
active: growth inhibition [4] 97%

OC(CNCc1cccc(Oc2ccc(Cl)cc2)c1)c1cc(C(F)(F)F)cc(C(F)(F)F)c1 (stereo not given)
active: growth inhibition [1] 101% | growth inhibition [4] 99%
inactive: inhibition [2] -4% | inhibition [3] 8% | outcome [5] | outcome [6] | outcome [7] | outcome [8]

O=C(Nc1cccc(F)c1)NC1CCN(c2ccnc3cc(Cl)ccc23)C1 (stereo not given)
active: growth inhibition [1] 64% | growth inhibition [4] 101%
inactive: inhibition [2] 13% | inhibition [3] -1% | outcome [5] | outcome [6] | outcome [7] | outcome [8]

O=C(c1cc2c(s1)-c1cccc(Cl)c1SC2)N1CCN(c2ccncc2)CC1
inactive: growth inhibition [1] 36% | inhibition [2] 45% | inhibition [3] 1% | outcome [5] | outcome [6] | outcome [7] | outcome [8]
active: growth inhibition [4] 94%

CC(C)Cn1c(Sc2ccc(C#N)c([N+](=O)[O-])c2)nnc1-c1cccc(Cl)c1
inactive: inhibition [2] 24% | inhibition [3] 5% | outcome [5] | outcome [6] | outcome [7] | outcome [8]
active: growth inhibition [1] 95% | growth inhibition [4] 98%

Cc1cccc2[nH]c(-c3ccc(-c4ccc(CN5CCC(C(N)=O)CC5)cc4)s3)nc12
active: growth inhibition [1] 51% | growth inhibition [4] 97%
inactive: inhibition [2] 4% | inhibition [3] 8% | outcome [5] | outcome [6] | outcome [7] | outcome [8]

COc1ccc2nccc([C@@H](O)CN3CCC(NC(=O)/C=C/c4ccc5ccccc5n4)CC3)c2c1
inactive: growth inhibition [1] 9% | inhibition [2] 12% | inhibition [3] 1% | outcome [5] | outcome [6] | outcome [7] | outcome [8]
active: growth inhibition [4] 91%

N#Cc1ccc(C(=O)NC2CCN(CCCCCNC(=O)/C=C/c3ccc(Cl)c(Cl)c3)CC2)cc1
inactive: growth inhibition [1] 1% | inhibition [2] 13% | inhibition [3] -4% | outcome [5] | outcome [6] | outcome [7] | outcome [8]
active: growth inhibition [4] 98%

COc1ccc(OCC(=O)Nc2cc(-c3nc4ccccc4[nH]3)ccc2Cl)cc1
inactive: growth inhibition [1] 33% | inhibition [2] 18% | inhibition [3] -4% | outcome [5] | outcome [6] | outcome [7] | outcome [8]
active: growth inhibition [4] 94%

Cc1cc(N2CCN(C)CC2)nc2ccc(NC(=O)Cc3cccc(C(F)(F)F)c3)cc12
active: growth inhibition [1] 51% | growth inhibition [4] 99%
inactive: inhibition [2] 26% | inhibition [3] 3% | outcome [5] | outcome [6] | outcome [7] | outcome [8]

O=C(N1CCN(c2ccc(C(F)(F)F)cc2[N+](=O)[O-])CC1)C(Cl)(Cl)Cl
active: growth inhibition [1] 99% | growth inhibition [4] 101%
inactive: inhibition [2] 29% | inhibition [3] 0% | outcome [5] | outcome [6] | outcome [7] | outcome [8]

O=C(c1cccc(-c2noc(C(F)(F)F)n2)c1)N1CCN(C(=O)c2ccc3cc[nH]c3c2)CC1
active: growth inhibition [1] 85% | growth inhibition [4] 94%
inactive: inhibition [2] 15% | inhibition [3] -3% | outcome [5] | outcome [6] | outcome [7] | outcome [8]

FC(F)(F)c1cccc2c(NN=Cc3ccccc3)ccnc12
inactive: inhibition [2] 10% | inhibition [3] -4% | outcome [5] | outcome [6] | outcome [7] | outcome [8]
active: growth inhibition [1] 90% | growth inhibition [4] 101%

COc1c(C)cc(I)cc1CNCCCNc1cc(=O)c2ccccc2[nH]1
inactive: growth inhibition [1] -2% | inhibition [2] -1% | inhibition [3] 2% | outcome [5] | outcome [6] | outcome [7] | outcome [8]
active: growth inhibition [4] 84%

C[C@H](Nc1nc(C(Oc2ccccc2)c2ccccc2)nc2[nH]ncc12)c1ccccc1 (stereo not given in full)
inactive: inhibition [2] 15% | inhibition [3] -5% | outcome [5] | outcome [6] | outcome [7] | outcome [8]
active: growth inhibition [1] 56% | growth inhibition [4] 100%

CCOC(=O)CCCOc1c(OC)cc(Cc2cnc(N)nc2N)cc1OC
inactive: growth inhibition [1] 7% | inhibition [2] 10% | inhibition [3] 8% | outcome [5] | outcome [6] | outcome [7] | outcome [8]
active: growth inhibition [4] 96%

CC(C)c1ccc(NC(=O)c2ccc(NCCCN(C)Cc3ccccc3)c([N+](=O)[O-])c2)cc1
inactive: growth inhibition [1] 35% | inhibition [2] 21% | inhibition [3] -2% | outcome [5] | outcome [6] | outcome [7] | outcome [8]
active: growth inhibition [4] 101%

CN1CCCc2cc(NC(=O)c3cc(-c4ccc(Cl)cc4)cs3)ccc2C1
inactive: growth inhibition [1] 34% | inhibition [2] 15% | inhibition [3] 4% | outcome [5] | outcome [6] | outcome [7] | outcome [8]
active: growth inhibition [4] 100%

COc1ccc(-n2nc(C)c3c2NC(=O)CC3c2ccccc2OCc2ccccc2F)cc1 (stereo not given)
inactive: inhibition [2] 38% | inhibition [3] 4% | outcome [5] | outcome [6] | outcome [7] | outcome [8]
active: growth inhibition [1] 70% | growth inhibition [4] 93%

COc1ccc2ccccc2c1CCCCN1CCN(CC(c2ccc(F)cc2)N2CCN(C3CCCC3)CC2)CC1 (stereo not given)
inactive: inhibition [3] 6% | outcome [5] | outcome [6] | outcome [7] | outcome [8]
active: growth inhibition [1] 51% | inhibition [2] 88% | growth inhibition [4] 88%

Cc1nc2ccc(NC(=O)c3cc(S(=O)(=O)N(C)C)ccc3Cl)cc2s1
inactive: inhibition [2] 20% | inhibition [3] -2% | outcome [5] | outcome [6] | outcome [7] | outcome [8]
active: growth inhibition [1] 77% | growth inhibition [4] 91%

Cc1nc2nc(N)nc(N)c2c(C)c1Cc1ccccc1I
inactive: growth inhibition [1] -5% | inhibition [3] 5% | outcome [5] | outcome [6] | outcome [7] | outcome [8]
active: inhibition [2] 63% | growth inhibition [4] 96%

CCCc1cc(C)ccc1OCCCON1C(NC(=O)OCC)=NC(NC(=O)OCC)=NC1(C)C
inactive: inhibition [3] 0% | outcome [5] | outcome [6] | outcome [7] | outcome [8]
active: growth inhibition [1] 97% | inhibition [2] 62% | growth inhibition [4] 95%

O=C(Cn1c(CCc2cccc(F)c2F)nc(=O)c2ccccc21)N(CCN1CCCCC1)Cc1ccc(-c2ccc(C(F)(F)F)cc2)cc1
active: growth inhibition [1] 89% | growth inhibition [4] 101%
inactive: inhibition [2] 32% | inhibition [3] 4% | outcome [5] | outcome [6] | outcome [7] | outcome [8]

O=C(c1ccc(F)c(F)c1)N1CCOC(CCN2CCC(c3ccccc3)CC2)(c2ccc(Cl)c(Cl)c2)C1 (stereo not given)
active: growth inhibition [1] 75% | inhibition [2] 51% | growth inhibition [4] 89%
inactive: inhibition [3] 2% | outcome [5] | outcome [6] | outcome [7] | outcome [8]

COc1cc(Nc2nccc(N3CCC(NC(=O)c4cccc(NC(C)=O)c4)C3)n2)cc(OC)c1OC (stereo not given)
active: growth inhibition [1] 68% | growth inhibition [4] 98%
inactive: inhibition [2] 9% | inhibition [3] -6% | outcome [5] | outcome [6] | outcome [7] | outcome [8]

CCC(C)CN1CCN(c2ccc(NC(=O)c3cccs3)cc2)CC1C (stereo not given)
inactive: inhibition [2] -3% | inhibition [3] 1% | outcome [5] | outcome [6] | outcome [7] | outcome [8]
active: growth inhibition [1] 94% | growth inhibition [4] 94%

CCc1cc2c(Sc3nnc(N)s3)ncnc2s1
active: growth inhibition [1] 65% | growth inhibition [4] 99%
inactive: inhibition [2] -20% | inhibition [3] -4% | outcome [5] | outcome [6] | outcome [7] | outcome [8]

CCOc1ccc2nc(C)cc(NN=Cc3ccccc3Cl)c2c1
inactive: inhibition [2] 11% | inhibition [3] -4% | outcome [5] | outcome [6] | outcome [7] | outcome [8]
active: growth inhibition [1] 100% | growth inhibition [4] 101%

O=C(Nc1ccc(-c2cccc(-c3nc4ccccc4[nH]3)c2)cc1)N[C@@H]1C[C@H]1c1ccccc1
active: inhibition [2] 63% | growth inhibition [4] 84%
inactive: growth inhibition [1] 6% | inhibition [3] -2% | outcome [5] | outcome [6] | outcome [7] | outcome [8]

Cn1nc(-c2cccc(CNCCc3cccs3)c2)c2cnc(NC3CCCC3)nc21
inactive: growth inhibition [1] -1% | inhibition [2] 8% | inhibition [3] -1% | outcome [5] | outcome [6] | outcome [7] | outcome [8]
active: growth inhibition [4] 97%

O=C(Nc1ccc2c(c1)CCN2C1CCN(Cc2cccc(F)c2F)C1)c1ccco1 (stereo not given)
inactive: inhibition [2] -4% | inhibition [3] 0% | outcome [5] | outcome [6] | outcome [7] | outcome [8]
active: growth inhibition [1] 90% | growth inhibition [4] 87%

Cc1ccc(F)cc1S(=O)(=O)Nc1ccc(CCN2CCC(N3CCCCC3)CC2)cc1
inactive: growth inhibition [1] 15% | inhibition [2] 25% | inhibition [3] -3% | outcome [5] | outcome [6] | outcome [7] | outcome [8]
active: growth inhibition [4] 99%

CCOC(=O)C1=C(C)N=c2sc(=Cc3cc(Cl)ccc3O)c(=O)n2C1c1ccc2c(c1)OCO2 (stereo not given)
inactive: inhibition [2] -2% | inhibition [3] -1% | outcome [5] | outcome [6] | outcome [7] | outcome [8]
active: growth inhibition [1] 91% | growth inhibition [4] 96%

Cc1[nH]c(C)c(-c2ccc(OCc3cc(C(F)(F)F)cc(C(F)(F)F)c3)nc2)c(=O)c1Br
inactive: inhibition [2] 28% | inhibition [3] -2% | outcome [5] | outcome [6] | outcome [7] | outcome [8]
active: growth inhibition [1] 96% | growth inhibition [4] 98%

OC(CNc1ccnc(Nc2ccc(Cl)cc2)n1)c1ccc(C(F)(F)F)cc1 (stereo not given)
active: growth inhibition [1] 94% | growth inhibition [4] 101%
inactive: inhibition [2] -2% | inhibition [3] -6% | outcome [5] | outcome [6] | outcome [7] | outcome [8]

COCCN1CCN(Cc2ccc(-c3ccc(-c4nc5c(C)cccc5[nH]4)s3)cc2)CC1
active: growth inhibition [1] 52% | growth inhibition [4] 95%
inactive: inhibition [2] 32% | inhibition [3] -2% | outcome [5] | outcome [6] | outcome [7] | outcome [8]

NC(N)=Nc1nc(-c2cccc(NCCCCCCCCON3C(N)=NC(N)=NC34CCCCC4)c2)cs1
inactive: growth inhibition [1] 42% | inhibition [2] 3% | inhibition [3] -2% | outcome [5] | outcome [6] | outcome [7] | outcome [8]
active: growth inhibition [4] 97%

From PubChem BioAssay
